# This is part of a sample that, as a whole, favours compounds with a hit. Of some 83,000 tested, about 20% had one in any assay.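 Assay: single dose, 48 h. Readout: percent growth (0 = no net growth; negative = cell death). Active: <10.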 A number with no mark means an inactive call. Activity calls are given as the source filed them.
# System: NCI-H226 lung
# Experiment: NCI-60 one-dose screen, 48 h (100 = growth as untreated, 0 = no growth, -100 = all killed)
# Conditions: 10 µM unless noted
row,Structure (SMILES),growth
1,CCC1=CCC[C@@]2(C)CCC[C@@]3(C)CCCC(C)(C)[C@]1([O-])[O+]32,102%
2,CCNc1nc(S(=O)(=O)CC)nc2ccccc12,102%
3,CC12CCC3C4(C)COC(c5ccco5)OC4CCC3(C)C1CC(C1=CCOC1=O)O2 (centres undefined),101%
4,Cc1cc(C)n(-c2nnc3n2N=C(c2ccc(-c4ccccc4)cc2)CS3)n1,68.4%
5,N=c1ccc2nc3ccc(N)cc3sc-2c1,87.8%
6,CN(C)CCCC(C#N)c1ccccc1 (centres undefined),107%
7,O=S(=O)(NCCCNc1nccc(-n2ccc3cccnc32)n1)c1cccc(C(F)(F)F)c1,104%
8,COc1cccc(-c2cc3c(O)cc(C#N)cc3[nH]2)c1,101%
9,CCCCCCCCCCCCNC(=O)[C@H]1CSC(c2ccsc2)N1 (some centres undefined),-74.1% (active)
10,c1ccc(Nc2nc(Nc3ccccc3)nc(Nc3ccccc3)n2)cc1,89%
11,O=C(Oc1ccccc1[N+](=O)[O-])C1CCCN1C(=O)OCc1ccccc1 (centres undefined),99.8%
12,O=C(/C=C\c1cccc([N+](=O)[O-])c1)/C=C/c1cccc([N+](=O)[O-])c1,105%
13,CCCCCCCCCCCCNC(=O)[C@H]1CSC(c2cc3ccccc3s2)N1 (some centres undefined),22.8%
14,COc1ccc(S(=O)(=O)Nc2cc(/C=C\c3cc(OC)c(OC)c(OC)c3)cc(OC)c2OC)cc1,35.2%
15,Oc1ccc(Cl)cc1-c1cc(-c2ccc(F)cc2)n[nH]1,92.7%
16,CCCCN(CCCC)C(=O)CC,104%
17,COc1ccc(N2CCN(Cc3cc(C(=O)/C=C/c4c[nH]c5ccccc45)ccc3O)CC2)cc1,100%
18,O=C1c2c(c3c4ccccc4n(CCCCCCBr)c3c3[nH]c4ccccc4c23)C(=O)N1O,70.5%
19,CCCCCCCC[C@@H](O)CC(=O)N[C@@H](CC(N)=O)C(=O)N[C@@H](CCC(N)=O)C(=O)N[C@@H](CC(=O)c1cc(C)cc(O)c1C(=O)c1c(O)cccc1O)CC(C)C,89.1%
20,S=C(S)NCCc1c[nH]c2ccccc12,66.5%
21,O=C1/C(=C/c2ccccc2)Oc2ccc(O)c(I)c21,74.9%
22,COc1ccc(C2=CC(c3cc(OC)c(OC)c(OC)c3)NC(=O)N2)cc1OC (centres undefined),64.3%
23,O=C(O)C1CCCCN1c1nc(Cl)nc(Cl)n1 (centres undefined),89.1%
24,O=S(=O)(NCCCNc1nccc(-n2ccc3cccnc32)n1)c1ccc(Br)cc1,96.5%

# — PubChem BioAssay (NCI)
